From PubChem BioAssay
ID4 SMM: binds human ID4 protein on microarray; P47928; small molecule microarray, Flag-ID4 binding, fluorescence F/B; calls only; hit rate 1.2% among 31,000; call rule not given here;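 also: a binder raises fluorescence above local background on the spot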
Target sequence (P47928 whole entry, looked up): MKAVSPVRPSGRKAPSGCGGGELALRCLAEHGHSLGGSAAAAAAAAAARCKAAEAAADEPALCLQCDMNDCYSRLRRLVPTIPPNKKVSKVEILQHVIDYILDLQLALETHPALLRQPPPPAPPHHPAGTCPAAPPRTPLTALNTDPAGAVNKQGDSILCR
mut p53 react: restores mutant p53 pathway signaling in SW480 cells; SW480 PUMA-promoter luciferase, p53 mutant reactivation; activation, % at 9.98 µM; hit rate 1.5% among 28,000; in the data active = activation above about 52%
A number is an active result; i = inactive; ? = inconclusive; nt = not tested or not shown; + = active, no number. Hits are enriched below; roughly 2.3% of the tested compounds scored in any of these assays.

SMILES | ID4 SMM | mut p53 react
CC1CCCCN1Cc1nc(N)nc(Nc2ccc3c(c2)OCCO3)n1 (centres undefined) | i | i
O=c1cc(-c2ccccc2)oc2ccccc12 | i | nt
Cc1c(CCC(=O)O)c(=O)oc2cc(O)c(Cl)cc12 | i | i
CNC[C@@H]1OCCCC[C@H](C)Oc2ccc(NC(=O)Nc3ccc4c(c3)OCO4)cc2C(=O)N([C@@H](C)CO)C[C@@H]1C | + | i
O=C(O)CSc1nc2ccccc2n1CC(=O)O | i | i
COc1ccc(CC(=O)Nc2cccc(-c3nnc(-c4ccc(C)cc4)o3)c2)cc1OC | i | i
Cn1c(SCC(=O)Nc2ccnc3ccccc23)nnc1-c1ccncc1 | + | i
O=C(c1noc2c1CCCC2)N(C1CCCCC1)C1CCCCC1 | i | i
O=C1c2cccc3cccc(c23)C(=O)N1OS(=O)(=O)c1cccc2cccnc12 | i | i
C[C@@H]1CN([C@@H](C)CO)C(=O)c2cc(NC(=O)Nc3ccc4c(c3)OCO4)ccc2O[C@H]1CN(C)Cc1ccncc1 | + | i
COc1ccc(NC(=O)c2ccc(N(C)S(=O)(=O)c3ccc(OC)c(OC)c3)cc2)c(OC)c1 | i | i
O=C(CSc1nnnn1-c1ccccc1)Nc1ccc(Br)cc1Cl | i | i
CNC(=O)CN(c1cccc(Cl)c1Cl)S(=O)(=O)c1ccc(C)cc1 | i | i
O=C(CC1(O)C(=O)N(Cc2ccc(Cl)cc2)c2ccc(Cl)cc21)c1ccccn1 (centres undefined) | i | i
O=C(CSc1nnc(-c2ccccc2O)n1-c1ccccc1)Nc1ccc(Cl)c(C(=O)O)c1 | i | i
COC(=O)c1ccccc1NC(=O)c1cccc(NC(=O)COc2ccccc2)c1C | i | i
CCc1ccc(OCCSc2nc(C)cc(=O)[nH]2)cc1 | i | 58.8
COc1ccc(OCC(=O)Nc2ccc(-c3nc4ccccc4s3)c(Cl)c2)cc1 | i | i
CNC[C@@H]1Oc2ccc(NC(=O)Nc3ccc4c(c3)OCO4)cc2C(=O)N([C@@H](C)CO)C[C@H]1C | + | i
CCOC(=O)c1c(NC(=O)c2ccc(NS(C)(=O)=O)cc2)sc2c1CCCC2 | i | i
COC(=O)Cc1c(C)c2cc(Cl)c(OC(C)C(C)=O)cc2oc1=O (centres undefined) | i | 68.4
O=C(O)COc1cccc(-c2nc3ccccc3s2)c1 | i | i
COc1ccc(Cl)cc1N(CC(=O)Nc1ccc(Br)cc1F)S(C)(=O)=O | i | i
O=C(C[C@H]1CC[C@@H](NC(=O)C2CCC2)[C@@H](CO)O1)NCCCN1CCOCC1 | + | nt
O=C(CSc1nnc(-c2cccnc2)n1-c1ccccc1)N1CCc2ccccc21 | i | i
SMILES | ID4 SMM | mut p53 react
Cc1cc(C)c(C)c(Cn2c(CCCO)nc3ccccc32)c1C | i | i
Cc1ccc2oc(-c3ccc(NC(=O)Cn4c(=O)oc5ccccc54)cc3)nc2c1 | i | 60.3
Cc1ccc(C)c(OCCCCSc2ncccn2)c1Cl | i | i
Cc1cc(OCC(=O)Nc2cccc(-c3nnc(-c4ccccc4)o3)c2)cc(C)c1Cl | i | ?
O=C(NC(Cc1ccc(F)cc1)C(=O)O)c1ccccc1 (centres undefined) | i | i
C[C@@H]1CCCCO[C@H](CN(C)C)[C@@H](C)CN([C@@H](C)CO)C(=O)c2cc(NC(=O)Nc3ccc4c(c3)OCO4)ccc2O1 | i | i
COc1cccc2cc(C(=O)Nc3cccc(Cn4cccn4)c3)c(=O)oc12 | i | 56.9
O=C1O[C@@H](c2ccccc2)[C@@H](c2ccccc2)N2[C@@H](c3ccc(OCCO)cc3)[C@]3(C(=O)Nc4ccccc43)[C@@H](C(=O)N3CCCCCCC3)[C@H]12 | + | nt
O=C1c2ccccc2S(=O)(=O)N1CC(O)Cn1ccc2ccccc21 (centres undefined) | + | i
C[C@H]1CN([C@@H](C)CO)C(=O)c2cc(NC(=O)Nc3ccc4c(c3)OCO4)ccc2O[C@H]1CN(C)C | i | i
O=c1c(-c2ccc(O)cc2)coc2cc(O)cc(O)c12 | i | 53.0
COc1cc2c3cc1Oc1c(OC)c(OC)cc4c1[C@@H](Cc1ccc(OC(=O)c5ccc([N+](=O)[O-])cc5)c(c1)Oc1ccc(cc1)C[C@@H]3N(C)CC2)N(C)CC4 | + | i
O=C(NCc1ccco1)c1cnn2c(C(F)F)cc(C3CC3)nc12 | i | i
CC(Oc1ccc(Br)cc1)C(=O)Nc1ccccc1[N+](=O)[O-] (centres undefined) | i | i
O=C(CCN1C(=O)c2ccccc2S1(=O)=O)NCc1ccco1 | + | i
Cc1cc(C)c(S(=O)(=O)NCC(=O)Nc2ccc(F)c(Cl)c2)c(C)c1 | i | i
COc1ccc(S(=O)(=O)N(C)CC(=O)Nc2cccc(Cl)c2C)cc1OC | i | i
CC(=O)Nc1ccccc1C(=O)OCc1cccc(C(=O)c2ccccc2)c1 | i | 94.2
C[C@@H]1CN([C@H](C)CO)C(=O)c2cc(NC(=O)Nc3ccc4c(c3)OCO4)ccc2O[C@@H]1CN(C)Cc1ccncc1 | i | i
Cn1c(SCC(=O)Nc2cccc(Br)c2)nnc1-c1ccc(Cl)cc1 | i | i
Cc1ccc(NC(=O)CSc2nnc(-c3ccncc3)n2C)c(Br)c1 | i | i
Cc1cccc(NC(=O)CSc2nc(N)c(C#N)c(-c3ccc(F)cc3)c2C#N)c1 | i | i
COc1cc2c(cc1OC)CN(C(=O)CSc1n[nH]c(N)n1)CC2 | + | i
COc1ccc2c(c1OC)C(=O)OC2[C@H]1c2c(cc3c(c2OC)OCO3)CCN1C (some centres undefined) | i | nt
COc1cc(NC(=O)C(C)Oc2cccc(Cl)c2)c(C(=O)O)cc1OC (centres undefined) | i | i
SMILES | ID4 SMM | mut p53 react
C[C@@H]1CCCCO[C@@H](CN(C)Cc2ccncc2)[C@H](C)CN([C@H](C)CO)C(=O)c2cc(NC(=O)Nc3ccccc3)ccc2O1 | + | i
CCCCN(CC)C(=O)Cn1c(=O)n(Cc2ccccc2Cl)c(=O)c2cc(OC)c(OC)cc21 | i | i
C[C@H](CO)N1C[C@H](C)[C@H](CN(C)C(=O)Nc2ccc(C(F)(F)F)cc2)Oc2c(NC(=O)Nc3cccc4ccccc34)cccc2C1=O | + | i
C[C@H]1CN([C@@H](C)CO)C(=O)c2cccc(NC(=O)Nc3ccc4c(c3)OCO4)c2O[C@@H]1CN(C)C | nt | 57.8
CC12CCC3c4ccc(O)cc4CC(CCCCCCCCCS(=O)CCCC(F)(F)C(F)(F)F)C3C1CCC2O (centres undefined) | i | i
Cc1cc(-c2ccc(Cl)cc2)nc(SCC(=O)Nc2ccccc2)n1 | i | i
COc1ccc(-n2c(SCC(=O)Nc3ccc(Cl)cc3Cl)nnc2-c2ccccc2)cc1 | i | i
C/C=C(\C)C(=O)O[C@H]1[C@H](OC(C)=O)[C@@]2(CO)C(CC1(C)C)C1=CCC3[C@@]4(C)CC[C@H](O[C@@H]5O[C@H](C(=O)O)[C@@H](O)[C@H](O[C@@H]6O[C@H](CO)[C@H](O)[C@H](O)[C@H]6O[C@@H]6O[C@@H](C)[C@H](O)[C@@H](O)[C@H]6O)[C@H]5O[C@@H]5O[C@H](CO)[C@@H](O)[C@H](O)[C@H]5O)C(C)(C)C4CC[C@@]3(C)[C@]1(C)C[C@H]2O (some centres undefined) | nt | i
O=C(COc1cc(Cl)c(Cl)cc1Cl)Nc1cccnc1 | i | 116.8
CNC[C@@H]1Oc2ccc(NS(=O)(=O)c3ccccc3)cc2C(=O)N([C@@H](C)CO)C[C@H]1C | + | i
C[C@@H]1CN([C@@H](C)CO)C(=O)c2cccc(NC(=O)Nc3ccc4c(c3)OCO4)c2O[C@H]1CN(C)C | i | 74.2
CCCn1c2ccccc2c2nnc(SCCN3CCCCC3)nc21 | + | i
O=C(CN1C(=O)c2ccccc2C1=O)Nc1ccc(-c2nc3ccccc3o2)cc1 | i | i
C[C@H]1CN([C@@H](C)CO)C(=O)c2cc(-c3cccnc3)cnc2O[C@@H]1CN(C)C | + | nt
Cc1cc(C)n(CC(O)Cn2ccc3ccccc32)n1 (centres undefined) | + | i
COc1ccc(S(=O)(=O)N(C)CC(=O)Nc2ccccc2Br)cc1Cl | i | i
O=C(CCCN1C(=O)c2ccccc2C1=O)Nc1ccc(Cl)cc1 | i | i
CNS(=O)(=O)c1ccc(NC(=O)c2cc(-c3cccnc3)nc3ccc(Br)cc23)cc1 | i | i
